TMEM16A inh – TMEM16A chloride channel inhibitors, primary screen, cell-based, HTS | hit rate 1.2% among 310,000 | normalized B-score (activity score, 25-100; higher = stronger inhibition) at 10 µM | HEK293 TMEM16A/YFP iodide influx fluorescence, ionomycin | AID 588511, 2011 | Anoctamin-1 (Mus musculus), Q8BHY3;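 active = ratio plate-corrected score three or more library SD toward inhibition, starting fluorescence score within five deviations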;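 also: score derived from kinetic fluorescence span divided by baseline fluorescence per well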
CHT PAM – CHT positive allosteric modulators, primary screen, cell-based, membrane potential dye, choline EC20; CHT-expressing cells; hits give high values; LV-AA mutant CHT in HEK293 cells; B-score at 10 µM; hit rate 0.49% among 310,000;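 active = initial fluorescence not abnormally high and integrated response B-score, plate-corrected, over 3 SD above library mean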
Target sequence (Q9GZV3 whole entry, looked up): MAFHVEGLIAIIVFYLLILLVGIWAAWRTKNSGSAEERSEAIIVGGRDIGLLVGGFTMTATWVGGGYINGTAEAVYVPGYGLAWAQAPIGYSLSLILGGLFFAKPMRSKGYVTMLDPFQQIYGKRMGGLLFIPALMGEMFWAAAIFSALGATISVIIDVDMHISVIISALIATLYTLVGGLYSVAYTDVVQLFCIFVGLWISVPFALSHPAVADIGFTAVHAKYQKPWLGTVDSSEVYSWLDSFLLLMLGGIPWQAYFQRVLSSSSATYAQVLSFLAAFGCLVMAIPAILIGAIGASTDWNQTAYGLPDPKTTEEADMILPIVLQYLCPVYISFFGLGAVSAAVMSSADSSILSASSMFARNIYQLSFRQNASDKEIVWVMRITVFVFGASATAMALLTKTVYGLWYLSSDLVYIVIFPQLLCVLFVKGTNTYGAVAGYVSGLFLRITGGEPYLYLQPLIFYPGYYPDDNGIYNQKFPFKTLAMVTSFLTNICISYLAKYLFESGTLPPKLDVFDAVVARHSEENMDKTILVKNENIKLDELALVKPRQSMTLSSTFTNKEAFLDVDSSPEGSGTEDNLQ
CHT inh – inhibitors of human choline transporter CHT; High affinity choline transporter 1 (Homo sapiens), Q9GZV3; hit rate 0.86% among 310,000; CHT-expressing cells, membrane potential dye, choline response; hits give low values; B-score at 10 µM; AID 488975, 2010;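 active = B-score over 3 SD under the library average, and starting fluorescence ratio not unusually high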;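 also: choline stimulus applied at its EC90 after an EC20 pre-addition; B-score computed on integrated fluorescence ratio after choline addition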
ANO1 activ – TMEM16A chloride channel activators or potentiators, primary screen, cell-based, HTS | hit rate 0.3% among 340,000 | B-score at 10 µM | AID 623877, 2012 | HEK293 TMEM16A/YFP-H148Q/I152L, iodide quench fluorescence; hits give low values | Anoctamin-1 (Mus musculus), Q8BHY3;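 active = fluorescence-ratio B-score plate-corrected deviation score at least 3 library SD below zero, with starting fluorescence score within 5 deviations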;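 also: channel opened by trigger with iodide after compound preincubation; score built on the fluorescence ratio of max minus min over baseline; more negative score means more quench and so TMEM16A activation or potentiation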
CHT act confirm – CHT activators, confirmation, cell-based, membrane potential dye, duplicate; shares compounds with CHT PAM; CHT-expressing cells, membrane potential dye fluorescence (FDSS); % of choline EC20–EC90 response window; HEK293 expressing CHT LV-AA mutant; choline added at its EC20; activation, % at 10 µM; hit rate 91% among 2,500; AID 504833, 2011;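 active = primary screen active, with duplicate mean activation above negative control mean plus 3 SD, cut at about 11% in these data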
HEK293 MP dye – membrane potential response in parental HEK293 cells, counter-screen for CHT activator project, cell-based, membrane potential dye; AID 623908, 2012; hit rate 62% among 2,500; shares compounds with CHT PAM; ratio readout change at 10 µM, hits read low; membrane potential dye fluorescence (FDSS); measured after EC20 choline addition;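 active = duplicate-averaged ratio beyond 3 SD from buffer wells, up or down, though filed actives are nearly all decreases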
* marks the source's active call; other numbers are inactive results. This is a sample that favours compounds with a hit; in the whole collection about 2.3% have one here.

`CC(OC(=O)Cc1c(F)cccc1Cl)C(=O)NC1CCCCC1C` (stereo not given) gave ANO1 activ inactive.
For Cc1cc(NCCN2CCOCC2)c2ccc3ccccc3c2n1 the results were TMEM16A inh inactive, CHT PAM 6.76*, CHT inh inactive, ANO1 activ inactive, CHT act confirm 39.4* and HEK293 MP dye -41.1*.
For O=C(NC1CCSc2ccccc21)c1cc([N+](=O)[O-])ccc1N1CCOCC1 (stereo not given) the results were TMEM16A inh inactive, CHT PAM 6.38*, CHT inh inactive, ANO1 activ inactive, CHT act confirm 6.0 and HEK293 MP dye inactive.
For Cc1cccc(C)c1OCC(=O)Nc1ccc2c(c1)C(=O)NC2=O the results were TMEM16A inh inactive, CHT PAM inactive, CHT inh inactive and ANO1 activ inactive.
Screening CCOC(=O)c1sc(=S)n(-c2ccc(OC)cc2)c1N returned TMEM16A inh inactive, CHT PAM inactive, CHT inh inactive, ANO1 activ inactive, CHT act confirm 13.3* and HEK293 MP dye inactive.
For CCN(CC)c1nc(N)c2c(N)nc3c(c2c1C#N)CC(c1ccccc1)O3 (stereo not given) the results were TMEM16A inh inactive, CHT PAM 6.54*, CHT inh inactive, ANO1 activ inactive, CHT act confirm 25.5* and HEK293 MP dye inactive.
`COc1cc2ncnc(NCc3cccc(Cl)c3)c2cc1OC` gave TMEM16A inh inactive, CHT PAM inactive, CHT inh inactive and ANO1 activ inactive.
For Cc1ccc(NC(=O)C(c2ccccc2)N2CCN(CC(=O)NC3CC3)CC2)cc1 (stereo not given) the results were ANO1 activ inactive.
For COc1cccc(C(=O)Nc2ccc3nc(N4CCOCC4)cc(C)c3c2)c1 the results were TMEM16A inh inactive, CHT PAM 6.85*, CHT inh inactive, ANO1 activ inactive, CHT act confirm 42.3* and HEK293 MP dye -43.3*.
For CC1=C(c2ccccc2)SC2=NCCN21 the results were TMEM16A inh inactive, CHT PAM inactive, CHT inh inactive, ANO1 activ inactive, CHT act confirm 54.7* and HEK293 MP dye -55.9*.
For O=C1CC2(CCN(C(=O)c3cccc(Br)c3)CC2)Oc2ccccc21 the results were TMEM16A inh inactive, CHT PAM 8.89*, CHT inh inactive, ANO1 activ inactive, CHT act confirm 5.1 and HEK293 MP dye inactive.
Screening Cc1cc(-n2c(C)c3c(C)nnc(C)c3c2C)ccc1N returned TMEM16A inh inactive, CHT PAM 6.75*, CHT inh inactive, ANO1 activ inactive, CHT act confirm 37.7* and HEK293 MP dye -21.5*.
`Cc1ccc(-c2nc3ccccc3c(=O)n2Cc2ccccc2)cc1` gave TMEM16A inh inactive, CHT PAM inactive, CHT inh inactive and ANO1 activ inactive.
Screening O=C(Nc1nccs1)c1ccc(-c2ccc(F)c(Cl)c2)o1 returned TMEM16A inh inactive, CHT PAM inactive, CHT inh inactive and ANO1 activ inactive.
`Cc1cc(N2CCOCC2)nc2cc(O)ccc12` gave TMEM16A inh inactive, CHT PAM 9.23*, CHT inh inactive, ANO1 activ inactive, CHT act confirm 73.8* and HEK293 MP dye -45.2*.
COc1cccc(C(=O)C2CCCN(Cc3cccn3-c3ccccn3)C2)c1 (stereo not given) was read as TMEM16A inh inactive, CHT PAM 9.65*, CHT inh inactive, ANO1 activ inactive, CHT act confirm 45.7* and HEK293 MP dye -25.6*.
`COc1ccc(-c2csc3nc(C)nc(N4CCC(C)CC4)c23)cc1OC` gave TMEM16A inh inactive, CHT PAM inactive, CHT inh inactive, ANO1 activ inactive, CHT act confirm 46.7* and HEK293 MP dye inactive.
CN(C)C1=NC[C@H](Cc2ccccc2)N1CCCCc1ccccc1 was read as TMEM16A inh inactive, CHT PAM inactive, CHT inh inactive, ANO1 activ inactive, CHT act confirm 16.2* and HEK293 MP dye inactive.
Screening O=C(NCCCN1CCOCC1)c1ccc2c(c1)N(Cc1ccc(Cl)cc1)C(=O)c1ccccc1S2=O (stereo not given) returned TMEM16A inh inactive, CHT PAM inactive, CHT inh inactive and ANO1 activ inactive.
Screening CCC(C)(C)n1nnnc1C(c1cc(OC)ccc1OC)N1CCN(Cc2ccccc2)CC1 (stereo not given) returned TMEM16A inh inactive, CHT PAM 7.57*, CHT inh inactive, ANO1 activ inactive, CHT act confirm 35.1* and HEK293 MP dye inactive.
COc1ccc(NS(=O)(=O)c2cccc3ccccc23)cc1 was read as TMEM16A inh inactive, CHT PAM inactive, CHT inh inactive and ANO1 activ inactive.
Screening Cn1cc(C(=O)NC2CCCCC2)c(=O)c2cc(S(=O)(=O)N3CCCC3)ccc21 returned TMEM16A inh inactive, CHT PAM inactive, CHT inh inactive and ANO1 activ inactive.
Cc1cc(NC(=O)COC(=O)c2cc([N+](=O)[O-])ccc2N2CCOCC2)ccc1Br was read as TMEM16A inh inactive, CHT PAM inactive, CHT inh inactive and ANO1 activ inactive.
For CCn1cc(C(=O)O)c(=O)c2cc(F)c(N3CCNCC3)cc21 the results were TMEM16A inh inactive, CHT PAM 14.4*, CHT inh inactive, ANO1 activ inactive, CHT act confirm 39.4* and HEK293 MP dye -42.1*.
For COc1ccc2nc(C)cc(NCCN3CCOCC3)c2c1 the results were TMEM16A inh inactive, CHT PAM inactive, CHT inh inactive and ANO1 activ inactive.
Screening O=C(CN1CCN(C(=O)c2ccco2)CC1)Nc1ccc(F)cc1F returned TMEM16A inh inactive, CHT PAM inactive, CHT inh inactive and ANO1 activ inactive.
CCOc1ccc(S(=O)(=O)N(C)c2ccc(OCC(=O)Nc3ccccc3F)cc2)cc1 was read as ANO1 activ inactive.
For O=[N+]([O-])c1ccc(N2CCCCCC2)c(S(=O)(=O)N2CCCCC2)c1 the results were TMEM16A inh inactive, CHT PAM inactive, CHT inh inactive and ANO1 activ inactive.

Source: PubChem BioAssay (Johns Hopkins Ion Channel Center)
